# Data taken from publication PMC12350791.
# Experiments:
# Test in all cases: cross-linking mass spectrometry
# Details in all cases: DSBSO, in cells or nuclear extract, not told apart
# LARS1 = LARS1 (UniProt Q9P2J5)
# LDHB = LDHB (UniProt P07195)
# NDUFA6 = NDUFA6 (UniProt P56556)
# NDUFA5 = NDUFA5 (UniProt Q16718)
# MCM7 = MCM7 (UniProt P33993)
# LSM4 = LSM4 (UniProt Q9Y4Z0)
# MAPK14 = MAPK14 (UniProt Q16539)
# NUP88 = NUP88 (UniProt Q99567)
# MCM6 = MCM6 (UniProt Q14566)
# MAD1L1 = MAD1L1 (UniProt Q9Y6D9)
# NAP1L4 = NAP1L4 (UniProt Q99733)
# NUDT5 = NUDT5 (UniProt Q9UKK9)
# MYH9 = MYH9 (UniProt P35579)
# NUP85 = NUP85 (UniProt Q9BW27)
# MAP1B = MAP1B (UniProt P46821)
# MBOAT7 = MBOAT7 (UniProt Q96N66)
# MYDGF = MYDGF (UniProt Q969H8)
# NOC4L = NOC4L (UniProt Q9BVI4)
# MED4 = MED4 (UniProt Q9NPJ6)
# NUP160 = NUP160 (UniProt Q12769)
# RAE1 = RAE1 (UniProt P78406)
# NMI = NMI (UniProt Q13287)
# NCBP1 = NCBP1 (UniProt Q09161)
# MCM2 = MCM2 (UniProt P49736)
# NCAPD2 = NCAPD2 (UniProt Q15021)
# MYO9B = MYO9B (UniProt Q13459)
# NIP7 = NIP7 (UniProt Q9Y221)
# NPM1 = NPM1 (UniProt P06748)
# NOL7 = NOL7 (UniProt Q9UMY1)
# NUP62 = NUP62 (UniProt P37198)
# MARS1 = MARS1 (UniProt P56192)
# NUP50 = NUP50 (UniProt Q9UKX7)
# NDUFAF4 = NDUFAF4 (UniProt Q9P032)
# NDUFS2 = NDUFS2 (UniProt O75306)
# OSBPL11 = OSBPL11 (UniProt Q9BXB4)
# PAFAH1B2 = PAFAH1B2 (UniProt P68402)
# PAM16 = PAM16 (UniProt Q9Y3D7)
# PAXBP1 = PAXBP1 (UniProt Q9Y5B6)
# PDE4DIP = PDE4DIP (UniProt Q5VU43)
# PELP1 = PELP1 (UniProt Q8IZL8)
# PFKP = PFKP (UniProt Q01813)
# PHC2 = PHC2 (UniProt Q8IXK0)
# PNN = PNN (UniProt Q9H307)
# PNO1 = PNO1 (UniProt Q9NRX1)
# RPL23A = RPL23A (UniProt P62750)
# PRPF31 = PRPF31 (UniProt Q8WWY3)
# PSME2 = PSME2 (UniProt Q9UL46)
# PUF60 = PUF60 (UniProt Q9UHX1)
# RAD50 = RAD50 (UniProt Q92878)
# RAN = RAN (UniProt P62826)
# RNF20 = RNF20 (UniProt Q5VTR2)
# RPF1 = RPF1 (UniProt Q9H9Y2)
# RPLP2 = RPLP2 (UniProt P05387)
# RREB1 = RREB1 (UniProt Q92766)
# SIN3A = SIN3A (UniProt Q96ST3)
# RSL24D1 = RSL24D1 (UniProt Q9UHA3)
# RTCB = RTCB (UniProt Q9Y3I0)
# RUVBL2 = RUVBL2 (UniProt Q9Y230)
# RWDD1 = RWDD1 (UniProt Q9H446)
# SDHA = SDHA (UniProt P31040)
# SEH1L = SEH1L (UniProt Q96EE3)
# SEPTIN11 = SEPTIN11 (UniProt Q9NVA2)
# SEPTIN2 = SEPTIN2 (UniProt Q15019)
# SERBP1 = SERBP1 (UniProt Q8NC51)
# Sequence of MCM6 (Q14566 whole entry): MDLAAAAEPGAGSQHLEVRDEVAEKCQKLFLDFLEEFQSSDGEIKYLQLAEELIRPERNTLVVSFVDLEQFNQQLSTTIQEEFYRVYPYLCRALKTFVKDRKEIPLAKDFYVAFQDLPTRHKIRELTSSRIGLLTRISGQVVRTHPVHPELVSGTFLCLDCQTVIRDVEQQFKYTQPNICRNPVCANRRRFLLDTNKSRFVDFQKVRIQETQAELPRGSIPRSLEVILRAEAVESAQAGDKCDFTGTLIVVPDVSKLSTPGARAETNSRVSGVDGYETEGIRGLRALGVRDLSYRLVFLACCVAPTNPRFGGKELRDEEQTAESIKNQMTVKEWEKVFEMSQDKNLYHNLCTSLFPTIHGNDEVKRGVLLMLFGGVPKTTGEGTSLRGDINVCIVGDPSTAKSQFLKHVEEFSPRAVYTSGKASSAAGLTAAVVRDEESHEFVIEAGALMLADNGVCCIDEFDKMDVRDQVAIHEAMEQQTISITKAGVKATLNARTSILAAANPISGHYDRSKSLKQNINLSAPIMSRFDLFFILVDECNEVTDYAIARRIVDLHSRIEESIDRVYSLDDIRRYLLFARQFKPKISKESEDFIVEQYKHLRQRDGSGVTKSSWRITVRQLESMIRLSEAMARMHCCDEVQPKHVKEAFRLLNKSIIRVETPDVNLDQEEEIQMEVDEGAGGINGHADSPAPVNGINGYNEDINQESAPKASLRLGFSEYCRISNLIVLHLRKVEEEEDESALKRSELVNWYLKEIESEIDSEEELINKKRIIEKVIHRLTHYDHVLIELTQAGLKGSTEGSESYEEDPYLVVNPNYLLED
# Sequence of RPF1 (Q9H9Y2 whole entry): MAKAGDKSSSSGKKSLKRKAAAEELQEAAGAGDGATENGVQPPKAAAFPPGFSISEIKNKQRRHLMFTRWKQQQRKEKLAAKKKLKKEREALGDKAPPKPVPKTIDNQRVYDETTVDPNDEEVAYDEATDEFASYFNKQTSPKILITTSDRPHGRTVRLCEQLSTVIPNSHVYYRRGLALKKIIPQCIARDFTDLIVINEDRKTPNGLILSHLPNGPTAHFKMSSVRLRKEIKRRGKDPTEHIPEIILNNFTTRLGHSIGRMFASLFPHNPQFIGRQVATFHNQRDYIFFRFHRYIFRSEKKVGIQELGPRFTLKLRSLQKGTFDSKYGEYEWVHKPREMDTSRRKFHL
# Sequence of LSM4 (Q9Y4Z0 whole entry): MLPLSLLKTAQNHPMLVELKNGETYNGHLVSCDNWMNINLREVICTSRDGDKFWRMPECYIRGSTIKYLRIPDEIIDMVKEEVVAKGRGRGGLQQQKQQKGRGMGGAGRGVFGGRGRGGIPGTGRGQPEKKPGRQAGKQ
# Sequence of NUP98, P52948 (P52948 whole entry): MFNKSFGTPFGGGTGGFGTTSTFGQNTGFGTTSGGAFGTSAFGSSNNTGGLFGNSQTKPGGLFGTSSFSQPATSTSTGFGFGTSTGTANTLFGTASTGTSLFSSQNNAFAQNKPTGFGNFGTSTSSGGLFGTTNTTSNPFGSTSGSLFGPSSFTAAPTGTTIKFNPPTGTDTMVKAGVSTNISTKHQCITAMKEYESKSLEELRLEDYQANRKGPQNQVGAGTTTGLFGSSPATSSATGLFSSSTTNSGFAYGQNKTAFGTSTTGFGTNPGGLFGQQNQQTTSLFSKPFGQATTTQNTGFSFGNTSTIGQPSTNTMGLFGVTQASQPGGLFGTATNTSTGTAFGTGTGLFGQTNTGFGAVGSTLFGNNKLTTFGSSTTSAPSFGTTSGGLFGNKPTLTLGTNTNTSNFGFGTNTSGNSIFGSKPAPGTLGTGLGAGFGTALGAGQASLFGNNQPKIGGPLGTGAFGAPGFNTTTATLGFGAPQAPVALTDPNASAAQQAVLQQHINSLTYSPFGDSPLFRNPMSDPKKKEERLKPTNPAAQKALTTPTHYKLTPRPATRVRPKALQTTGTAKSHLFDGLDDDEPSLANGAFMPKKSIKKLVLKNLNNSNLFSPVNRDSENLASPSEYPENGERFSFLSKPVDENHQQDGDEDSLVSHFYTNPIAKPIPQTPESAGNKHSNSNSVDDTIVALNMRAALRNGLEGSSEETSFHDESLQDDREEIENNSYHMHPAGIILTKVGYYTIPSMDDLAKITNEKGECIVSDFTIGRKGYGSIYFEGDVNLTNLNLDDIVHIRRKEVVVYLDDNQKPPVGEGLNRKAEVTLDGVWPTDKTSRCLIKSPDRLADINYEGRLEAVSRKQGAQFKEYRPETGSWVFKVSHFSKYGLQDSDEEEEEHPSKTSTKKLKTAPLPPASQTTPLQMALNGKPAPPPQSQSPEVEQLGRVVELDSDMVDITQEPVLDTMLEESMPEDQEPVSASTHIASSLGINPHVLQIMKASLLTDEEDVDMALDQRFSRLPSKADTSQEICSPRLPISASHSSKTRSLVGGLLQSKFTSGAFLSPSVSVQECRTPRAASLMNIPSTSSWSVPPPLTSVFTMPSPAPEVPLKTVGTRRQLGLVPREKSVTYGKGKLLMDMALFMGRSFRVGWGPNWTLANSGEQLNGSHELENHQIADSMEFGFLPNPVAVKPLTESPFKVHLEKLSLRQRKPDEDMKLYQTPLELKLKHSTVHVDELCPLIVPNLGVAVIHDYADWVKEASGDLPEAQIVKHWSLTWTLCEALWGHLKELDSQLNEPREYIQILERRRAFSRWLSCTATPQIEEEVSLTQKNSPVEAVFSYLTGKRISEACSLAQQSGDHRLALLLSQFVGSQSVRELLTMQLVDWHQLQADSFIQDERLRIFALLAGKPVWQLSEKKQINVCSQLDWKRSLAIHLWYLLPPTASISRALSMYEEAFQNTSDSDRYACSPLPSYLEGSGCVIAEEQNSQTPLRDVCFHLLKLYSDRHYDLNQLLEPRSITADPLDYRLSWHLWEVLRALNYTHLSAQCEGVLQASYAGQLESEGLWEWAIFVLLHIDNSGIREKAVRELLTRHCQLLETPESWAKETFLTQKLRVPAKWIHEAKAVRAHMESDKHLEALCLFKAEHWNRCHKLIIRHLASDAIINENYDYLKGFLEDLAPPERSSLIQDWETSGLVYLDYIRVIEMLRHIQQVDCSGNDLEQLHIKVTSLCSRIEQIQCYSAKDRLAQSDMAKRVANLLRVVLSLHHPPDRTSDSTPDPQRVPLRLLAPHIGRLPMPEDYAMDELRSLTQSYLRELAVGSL
# Sequence of NDUFS7, O75251 (O75251 whole entry): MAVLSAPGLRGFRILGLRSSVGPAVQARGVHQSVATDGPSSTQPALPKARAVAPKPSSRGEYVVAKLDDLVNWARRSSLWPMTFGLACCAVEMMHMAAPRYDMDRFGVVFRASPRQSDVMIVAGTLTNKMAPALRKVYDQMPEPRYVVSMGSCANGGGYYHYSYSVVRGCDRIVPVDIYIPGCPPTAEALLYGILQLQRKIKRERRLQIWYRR
# Sequence of RAD50 (Q92878 whole entry): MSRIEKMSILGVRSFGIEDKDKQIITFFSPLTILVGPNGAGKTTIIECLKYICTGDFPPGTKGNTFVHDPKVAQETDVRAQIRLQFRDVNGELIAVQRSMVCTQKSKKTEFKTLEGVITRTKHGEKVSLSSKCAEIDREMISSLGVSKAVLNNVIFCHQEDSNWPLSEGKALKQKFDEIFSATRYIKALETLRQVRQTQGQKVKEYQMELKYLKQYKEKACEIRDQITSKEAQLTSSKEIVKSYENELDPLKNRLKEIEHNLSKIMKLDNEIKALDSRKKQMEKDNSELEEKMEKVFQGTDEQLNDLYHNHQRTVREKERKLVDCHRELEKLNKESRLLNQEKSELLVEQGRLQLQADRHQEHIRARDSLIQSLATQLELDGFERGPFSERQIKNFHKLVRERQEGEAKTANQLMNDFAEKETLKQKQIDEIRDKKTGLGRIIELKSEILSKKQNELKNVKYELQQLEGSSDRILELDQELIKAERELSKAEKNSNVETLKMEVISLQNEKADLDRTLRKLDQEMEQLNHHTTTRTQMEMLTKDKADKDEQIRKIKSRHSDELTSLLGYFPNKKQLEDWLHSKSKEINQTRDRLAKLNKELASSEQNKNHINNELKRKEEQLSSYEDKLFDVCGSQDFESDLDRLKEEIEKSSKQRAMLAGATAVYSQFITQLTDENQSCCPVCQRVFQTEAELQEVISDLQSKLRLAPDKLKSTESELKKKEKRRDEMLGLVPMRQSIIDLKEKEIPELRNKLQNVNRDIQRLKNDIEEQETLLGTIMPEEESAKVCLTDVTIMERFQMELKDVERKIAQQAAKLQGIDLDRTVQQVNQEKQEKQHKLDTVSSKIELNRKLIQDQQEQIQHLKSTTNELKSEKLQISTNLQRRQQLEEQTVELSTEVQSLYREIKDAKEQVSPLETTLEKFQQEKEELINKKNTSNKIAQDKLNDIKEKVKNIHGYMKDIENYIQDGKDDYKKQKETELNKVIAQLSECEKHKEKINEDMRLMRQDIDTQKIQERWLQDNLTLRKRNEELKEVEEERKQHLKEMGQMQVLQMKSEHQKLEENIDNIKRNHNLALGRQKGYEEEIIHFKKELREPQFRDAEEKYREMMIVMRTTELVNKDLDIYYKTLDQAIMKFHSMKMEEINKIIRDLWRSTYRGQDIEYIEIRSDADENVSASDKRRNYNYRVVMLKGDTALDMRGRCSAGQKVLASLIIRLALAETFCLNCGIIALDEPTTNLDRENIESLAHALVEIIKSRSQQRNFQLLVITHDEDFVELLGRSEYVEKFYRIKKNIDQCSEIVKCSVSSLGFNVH
# Sequence of DNAJC19, Q96DA6 (Q96DA6 whole entry): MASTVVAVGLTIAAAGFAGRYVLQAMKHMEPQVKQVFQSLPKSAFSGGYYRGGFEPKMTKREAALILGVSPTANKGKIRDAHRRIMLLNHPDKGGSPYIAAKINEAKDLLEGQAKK
# Sequence of NOL7 (Q9UMY1 whole entry): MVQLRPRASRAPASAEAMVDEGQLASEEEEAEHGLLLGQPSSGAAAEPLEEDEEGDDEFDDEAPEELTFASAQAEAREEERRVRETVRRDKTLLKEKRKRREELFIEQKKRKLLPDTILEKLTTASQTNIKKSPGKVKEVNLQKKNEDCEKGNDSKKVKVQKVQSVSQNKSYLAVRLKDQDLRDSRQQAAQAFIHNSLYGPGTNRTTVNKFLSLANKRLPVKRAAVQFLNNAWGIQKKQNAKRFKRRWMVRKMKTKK
substance,measurement,setting,value
"TMF1, P82094",cross-linked residues,LARS1,K512 - K491
"LDHA, P00338",cross-linked residues,LDHB,K14 - K156
"NDUFS4, O43181",cross-linked residues,NDUFA6,K73 - K116
"NDUFA10, O95299",cross-linked residues,NDUFA5,K80 - K30
"MCM3, P25205",cross-linked residues,MCM7,K435 - K236
"LSM7, Q9UK45",cross-linked residues,LSM4,K8 - K80
"MAPKAPK2, P49137",cross-linked residues,MAPK14,K307 - K233
"NUP62, P37198",cross-linked residues,NUP88,K415 - K642
"MCM2, P49736",cross-linked residues,MCM6,K591 - K517
"MAD2L1, Q13257",cross-linked residues,MAD1L1,K122 - K666
"NAP1L1, P55209",cross-linked residues,NAP1L4,K87 - K105
"PATL1, Q86TB9",cross-linked residues,LSM4,K398 - K80
"PYCR2, Q96C36",cross-linked residues,NUDT5,K47 - K210
"TPR, P12270",cross-linked residues,MYH9,K854 - K1614
"SEH1L, Q96EE3",cross-linked residues,NUP85,K314 - K59
"H1-5, P16401",cross-linked residues,MAP1B,K161 - K2291
"COX6B1, P14854",cross-linked residues,MBOAT7,K47 - K468
"PRKCSH, P14314",cross-linked residues,MYDGF,K436 - K161
"NOP14, P78316",cross-linked residues,NOC4L,K535 - K342
"MED1, Q15648",cross-linked residues,MED4,K70 - K81
"NUP98, P52948",cross-linked residues,NUP160,K1749 - K1096
same,cross-linked residues,RAE1,K175 - K252
"IFI35, P80217",cross-linked residues,NMI,K47 - K254
"NCBP2, P52298",cross-linked residues,NCBP1,K68 - K607
"MCM4, P33991",cross-linked residues,MCM2,K819 - K807
"SMC2, O95347",cross-linked residues,NCAPD2,K1014 - K78
"H1-2, P16403",cross-linked residues,MYO9B,K140 - K1390
"NOP2, P46087",cross-linked residues,NIP7,K423 - K72
"NPM3, O75607",cross-linked residues,NPM1,K125 - K27
"UTP15, Q8TED0",cross-linked residues,NOL7,K416 - K210
"NUP214, P35658",cross-linked residues,NUP62,K755 - K371
"EEF1E1, O43324",cross-linked residues,MARS1,K21 - K663
"CSE1L, P55060",cross-linked residues,NUP50,K726 - K62
"NDUFS7, O75251",cross-linked residues,NDUFAF4,K55 - K107
same,cross-linked residues,NDUFS2,K136 - K78
"MCM7, P33993",cross-linked residues,MCM6,K75 - K197
"PPA1, Q15181",cross-linked residues,OSBPL11,K238 - K660
"PAFAH1B1, P43034",cross-linked residues,PAFAH1B2,K147 - K145
"DNAJC19, Q96DA6",cross-linked residues,PAM16,K93 - K82
"TFIP11, Q9UBB9",cross-linked residues,PAXBP1,K267 - K682
"IMMT, Q16891",cross-linked residues,PDE4DIP,K343 - K1022
"NOL9, Q5SY16",cross-linked residues,PELP1,K670 - K216
"PFKM, P08237",cross-linked residues,PFKP,K476 - K736
"RING1, Q06587",cross-linked residues,PHC2,K297 - K598
"SAP18, O00422",cross-linked residues,PNN,K74 - K109
"NPM1, P06748",cross-linked residues,PNO1,K267 - K77
same,cross-linked residues,RPL23A,K141 - K30
"SNU13, P55769",cross-linked residues,PRPF31,K86 - K315
"PSME1, Q06323",cross-linked residues,PSME2,K190 - K180
"SRSF11, Q05519",cross-linked residues,PUF60,K58 - K69
"ACTR1B, P42025",cross-linked residues,RAD50,K324 - K651
"MRE11, P49959",cross-linked residues,RAD50,K393 - K1190
"XPO1, O14980",cross-linked residues,RAN,K426 - K159
"RNF40, O75150",cross-linked residues,RNF20,K862 - K834
"WDR74, Q6RFH5",cross-linked residues,RPF1,K151 - K182
"MAK16, Q9BXY0",cross-linked residues,RPF1,K164 - K302
"RPLP1, P05386",cross-linked residues,RPLP2,K33 - K25
"HDAC1, Q13547",cross-linked residues,RREB1,K74 - K259
same,cross-linked residues,SIN3A,K220 - K552
"GTPBP4, Q9BZE4",cross-linked residues,RSL24D1,K448 - K88
"RTRAF, Q9Y224",cross-linked residues,RTCB,K185 - K492
"HAUS3, Q68CZ6",cross-linked residues,RUVBL2,K595 - K177
"DRG2, P55039",cross-linked residues,RWDD1,K311 - K166
"SDHB, P21912",cross-linked residues,SDHA,K167 - K167
"NUP43, Q8NFH3",cross-linked residues,SEH1L,K161 - K96
"SEPTIN2, Q15019",cross-linked residues,SEPTIN11,K249 - K190
"SEPTIN6, Q14141",cross-linked residues,SEPTIN2,K191 - K249
"RPS12, P25398",cross-linked residues,SERBP1,K116 - K299
